{"source": "the supplement of paper PMC6897291", "note": "Counter-ions that a name gives are not always drawn."}
{"tested_on": "RIVA", "assay": "growth inhibition by drug alone (1 - RLU/untreated control) (fraction); higher = stronger inhibition", "details": "100 nM; time (day): 6; 177Lu-lilotomab satetraxetan 0 ug/ml", "how_it_was_run": "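Plates pre-printed with the Selleck Cambridge Cancer Compound library at 10/100 nM (RIVA) or 10/1,000 nM (U-2932) received 3,000 cells/well. These cells had been washed after 18 h untreated or with a radiolabelled anti-CD37 antibody conjugate (~600 MBq/mg; 0.5 µg/ml RIVA, 1 µg/ml U-2932). Growth inhibition was obtained from RealTime-Glo luminescence in relation to untreated no-drug wells. Each daily read from day 3, taken after 1 h at 37°C, was converted as 1 − RLU/mean of 48 such wells per plate.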"}
{"molecule": "Nc1nc2[nH]cc(CCc3ccc(C(=O)N[C@@H](CCC(=O)O)C(=O)O)cc3)c2c(=O)[nH]1", "note": "[Pemetrexed]", "growth inhibition by drug alone": -0.54}
{"molecule": "COc1cc2nccc(Oc3ccc(NC(=O)Nc4cc(C)on4)c(Cl)c3)c2cc1OC", "note": "[Tivozanib (AV-951)]", "growth inhibition by drug alone": 0.00134}
{"molecule": "CCC(=O)N1CCN(c2ccc(-n3c(=O)ccc4cnc5ccc(-c6cnc7ccccc7c6)cc5c43)cc2C(F)(F)F)CC1", "note": "[Torin 1]", "growth inhibition by drug alone": 0.104}
{"molecule": "COc1cccc2c1C(=O)c1c(O)c3c(c(O)c1C2=O)C[C@@](O)(C(=O)CO)C[C@@H]3O[C@H]1C[C@H](N)[C@@H](O)[C@H](C)O1", "note": "[Epirubicin Hydrochloride]", "growth inhibition by drug alone": 0.91}
{"molecule": "Clc1ccc(Nc2nnc(Cc3ccncc3)c3ccccc23)cc1", "note": "[Vatalanib dihydrochloride (PTK787)]", "growth inhibition by drug alone": -0.165}
{"molecule": "COc1cc2nccc(Oc3ccc(NC(=O)C4(C(=O)Nc5ccc(F)cc5)CC4)cc3)c2cc1OC", "note": "[XL-184 free base (Cabozantinib)]", "growth inhibition by drug alone": -0.224}
{"molecule": "C[C@@H](O[C@H]1OCCN(Cc2n[nH]c(=O)[nH]2)[C@H]1c1ccc(F)cc1)c1cc(C(F)(F)F)cc(C(F)(F)F)c1", "note": "[Aprepitant (MK-0869)]", "growth inhibition by drug alone": -0.366}
{"molecule": "COc1cc2c(cc1O)CC[C@@H]1[C@@H]2CC[C@]2(C)[C@@H](O)CC[C@@H]12", "note": "[2-Methoxyestradiol]", "growth inhibition by drug alone": -0.63}
{"molecule": "CNCc1ccc(-c2[nH]c3cc(F)cc4c3c2CCNC4=O)cc1", "growth inhibition by drug alone": -0.0893}
{"molecule": "CC[C@@]1(O)C(=O)OCc2c1cc1n(c2=O)Cc2cc3c(CN(C)C)c(O)ccc3nc2-1", "note": "[Topotecan HCl]", "growth inhibition by drug alone": 0.882}
{"molecule": "Nc1cc(C(F)(F)F)c(-c2cc(N3CCOCC3)nc(N3CCOCC3)n2)cn1", "growth inhibition by drug alone": -0.359}
{"molecule": "CC(C)(C)c1ccc(S(=O)(=O)/C=C/C#N)cc1", "growth inhibition by drug alone": -0.195}
{"molecule": "C[C@]1(c2nc3c(C(N)=O)cccc3[nH]2)CCCN1", "note": "[ABT-888 (Veliparib)]", "growth inhibition by drug alone": -0.287}
{"molecule": "Cc1ccc(NC(=O)c2ccc(CN3CC[C@H](N(C)C)C3)c(C(F)(F)F)c2)cc1Nc1nccc(-c2cncnc2)n1", "note": "[Bafetinib (INNO-406)]", "growth inhibition by drug alone": -0.275}
{"molecule": "C[C@]12CC[C@@H]3c4ccc(O)cc4CC[C@H]3[C@@H]1CCC2=O", "note": "[Estrone]", "growth inhibition by drug alone": -0.542}
{"molecule": "O=C(c1ccc(OCCN2CCCCC2)cc1)c1c(-c2ccc(O)cc2)sc2cc(O)ccc12", "note": "[Evista (Raloxifene Hydrochloride)]", "growth inhibition by drug alone": -0.432}
{"molecule": "CCN(CC)CCNC(=O)c1c(C)[nH]c(/C=C2\\C(=O)Nc3ccc(F)cc32)c1C", "note": "[Sunitinib Malate (Sutent)]", "growth inhibition by drug alone": -0.492}
{"molecule": "CCOc1ccc(Nc2nc(-c3c(C)nc4ccccn34)cs2)cc1", "growth inhibition by drug alone": 0.952}
{"molecule": "C=CC(=O)N1CCC[C@@H](n2nc(-c3ccc(Oc4ccccc4)cc3)c3c(N)ncnc32)C1", "growth inhibition by drug alone": 0.923}
{"molecule": "CS(=O)(=O)c1cccc(CNc2nc(Nc3ccc4c(c3)CCC(=O)N4)ncc2C(F)(F)F)c1", "growth inhibition by drug alone": -0.218}
{"molecule": "CC(NC(=O)c1ccccc1/N=C/c1c(O)ccc2ccccc12)c1ccccc1", "note": "(stereo not drawn) [Sirtinol]", "growth inhibition by drug alone": -0.099}
{"molecule": "CN(Cc1cnc2nc(N)nc(N)c2n1)c1ccc(C(=O)N[C@@H](CCC(=O)O)C(=O)O)cc1", "note": "[Abitrexate (Methotrexate)]", "growth inhibition by drug alone": -0.287}
{"molecule": "OCCn1cc(-c2cnc3nnn(Cc4ccc5ncccc5c4)c3n2)cn1", "growth inhibition by drug alone": -0.402}
{"molecule": "COc1cc(Nc2ncc(F)c(Nc3ccc4c(n3)NC(=O)C(C)(C)O4)n2)cc(OC)c1OC", "note": "[R406(free base)]", "growth inhibition by drug alone": -0.462}
{"molecule": "COc1cccc2c1C(=O)c1c(O)c3c(c(O)c1C2=O)C[C@@](O)(C(=O)CO)C[C@@H]3O[C@H]1C[C@H](N)[C@H](O)[C@H](C)O1", "note": "[Doxorubicin (Adriamycin)]", "growth inhibition by drug alone": 0.915}
{"molecule": "CN(NC(=O)CC(=O)NN(C)C(=S)c1ccccc1)C(=S)c1ccccc1", "note": "[Elesclomol]", "growth inhibition by drug alone": 0.974}
{"molecule": "CN(C)CCOc1ccc(/C(=C(/CCCl)c2ccccc2)c2ccccc2)cc1", "note": "[Toremifene Citrate (Fareston, Acapodene)]", "growth inhibition by drug alone": -0.0264}
{"molecule": "CN1CCN(CCOc2cc(OC3CCOCC3)c3c(Nc4c(Cl)ccc5c4OCO5)ncnc3c2)CC1", "note": "[Saracatinib (AZD0530)]", "growth inhibition by drug alone": -0.554}
{"molecule": "CC(C)C[C@H](NC(=O)[C@H](Cc1ccccc1)NC(=O)c1cnccn1)B(O)O", "note": "[Bortezomib (Velcade)]", "growth inhibition by drug alone": 0.976}
{"molecule": "Cn1cncc1[C@@](N)(c1ccc(Cl)cc1)c1ccc2c(c1)c(-c1cccc(Cl)c1)cc(=O)n2C", "note": "[Tipifarnib (Zarnestra)]", "growth inhibition by drug alone": -0.517}
{"molecule": "COC(=O)c1ccc2c(C(=Nc3ccc(N(C)C(=O)CN4CCN(C)CC4)cc3)c3ccccc3)c(O)[nH]c2c1", "note": "[BIBF1120 (Vargatef)]", "growth inhibition by drug alone": -0.414}
{"molecule": "CC[C@@H]1/C=C(\\C)C[C@H](C)C[C@H](OC)[C@H]2O[C@@](O)(C(=O)C(=O)N3CCCC[C@H]3C(=O)O[C@H](/C(C)=C/[C@@H]3CC[C@H](Cl)[C@H](OC)C3)[C@H](C)[C@@H](O)CC1=O)[C@H](C)C[C@@H]2OC", "note": "[Pimecrolimus]", "growth inhibition by drug alone": 0.477}
{"molecule": "CN(C)CCOc1ccc(-c2nc(-c3ccncc3)c(-c3ccc4c(c3)CC/C4=N\\O)[nH]2)cc1", "growth inhibition by drug alone": -0.615}
{"molecule": "COc1ccc(CCN2CCN(CCCc3ccccc3)CC2)cc1OC", "growth inhibition by drug alone": -0.809}
{"molecule": "CNC(=O)c1cc(Oc2ccc(NC(=O)Nc3cc(C(C)(C)C)nn3-c3ccc4ncccc4c3)c(F)c2)ccn1", "note": "[DCC-2036 (Rebastinib)]", "growth inhibition by drug alone": -0.405}
{"molecule": "CCC(C)(C)C(=O)O[C@H]1C[C@@H](C)C=C2C=C[C@H](C)[C@H](CC[C@@H]3C[C@@H](O)CC(=O)O3)[C@H]21", "note": "[Simvastatin (Zocor)]", "growth inhibition by drug alone": -0.175}
{"molecule": "CCc1ccc(CCOc2ccc(CC3SC(=O)NC3=O)cc2)nc1", "note": "(stereo not drawn) [Pioglitazone (Actos)]", "growth inhibition by drug alone": -0.359}
{"molecule": "O=C(O)C(Cc1c[nH]c2ccccc12)N1C(=O)c2ccccc2C1=O", "note": "(stereo not drawn)", "growth inhibition by drug alone": -0.339}
